Where “and” joins values, the source holds several entries; their conditions need not be identical. Identical values can stand only once. Records with an inconclusive call do not appear. Some structures have more than one record in an assay (separate samples or runs), and their calls can disagree. Calls of active or inactive are those of the source. Unless noted, calls come from the whole dose curve.
What was measured:
[1] = AP1 Signaling Pathway (AID 357; active = well fitted curve in either direction with a large enough effect, not every such curve was filed as active;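 note: ME-180 reporter cells stimulated with EGF at its EC50 level; % is set by controls: 0 for no effect and ±100 for the full control effect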)
Method in brief: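 Read-out was the 460nm/530nm emission ratio (excitation 405nm) after CCF4 loading for 2.5 hours at room temperature. Cells carried an AP-1-driven beta-lactamase reporter, were stimulated with EC50 EGF plus compound for 5 hours, and AC50 values came from titrations.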

[2] = Stat Signaling Pathway (AID 446; active = well fitted curve in either direction with a large enough effect, not every such curve was filed as active;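 note: ME-180 cervical cancer cells given 40 pM IL-6 alongside compound; SIE-controlled beta-lactamase reporter measured as 460/530 nm FRET emission ratio; % is set by controls: 0 for no effect and ±100 for the full control effect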)
Method in brief: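 Normalization used AC90 stimulation (300 pM IL-6) and AC90 inhibition (125 nM pan-JAK inhibitor at 40 pM IL-6). The underlying signal is SIE-driven beta-lactamase in ME-180 cells after 5 h IL-6 exposure with compound.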

[3] = biological target: Glucocorticoid receptor (Homo sapiens) (UniProt P04150); experiment: GR-GFP Redistribution (AID 450;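 active = compounds whose dose series gives a full or clear partial fitted curve of increased nuclear translocation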; note: potency is the fitted concentration of half-maximal effect); conditions: U2OS GR-GFP nuclear translocation, laser cytometry, 2 h
Sequence of Glucocorticoid receptor (Homo sapiens) (P04150 whole entry, looked up, the tested form may be a part): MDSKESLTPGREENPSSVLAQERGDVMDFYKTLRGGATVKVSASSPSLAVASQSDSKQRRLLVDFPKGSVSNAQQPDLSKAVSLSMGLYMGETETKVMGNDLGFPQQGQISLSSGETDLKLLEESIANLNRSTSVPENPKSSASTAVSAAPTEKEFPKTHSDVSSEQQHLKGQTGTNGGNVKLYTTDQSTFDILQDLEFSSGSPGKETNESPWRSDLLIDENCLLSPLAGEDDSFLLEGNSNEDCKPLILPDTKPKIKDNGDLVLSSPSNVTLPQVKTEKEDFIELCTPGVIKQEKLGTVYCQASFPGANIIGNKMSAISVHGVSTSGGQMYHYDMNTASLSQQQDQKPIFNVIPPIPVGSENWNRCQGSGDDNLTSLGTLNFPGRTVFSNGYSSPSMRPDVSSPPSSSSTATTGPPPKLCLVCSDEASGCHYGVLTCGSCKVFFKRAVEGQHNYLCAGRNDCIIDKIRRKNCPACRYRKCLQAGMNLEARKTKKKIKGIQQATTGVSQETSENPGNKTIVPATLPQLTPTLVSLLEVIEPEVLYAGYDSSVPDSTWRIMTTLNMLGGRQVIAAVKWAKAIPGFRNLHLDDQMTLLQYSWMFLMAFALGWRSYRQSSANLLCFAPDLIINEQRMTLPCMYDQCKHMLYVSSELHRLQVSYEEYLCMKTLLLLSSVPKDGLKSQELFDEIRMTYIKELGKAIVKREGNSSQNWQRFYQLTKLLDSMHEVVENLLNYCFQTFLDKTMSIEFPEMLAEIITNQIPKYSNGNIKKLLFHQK

[4] = Cell Viability - Jurkat (AID 426;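 active = dose-dependent loss of cell ATP signal giving a full or clear fitted curve, ranked by lower potency value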; note: potency is the fitted concentration of half-maximal effect); conditions: qHTS
Method in brief: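 Cytotoxicity taken as drop in cellular ATP (CellTiter-Glo luminescence, 20 min room temperature) after 40 hr, 37C treatment of 5000 Jurkat Clone E6-1 cells per well; concentration-response fitted with Hill equation for AC50.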

[5] = Cell Viability - MRC5 (AID 434); conditions: MRC5 lung fibroblast viability, qHTS;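 note: potency is the fitted concentration of half-maximal effect; potency reflects cytotoxicity seen as loss of intracellular ATP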
Method in brief: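 ATP luminescence read-out (CellTiter-Glo, 20 min RT) after 40 hr, 37 °C compound exposure of 1500 MRC5 cells/well. Data normalized to DMSO (basal) and 100 uM tamoxifen (100% inhibition); AC50 from standard Hill equation.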

[6] = Cell Viability - SK-N-SH (AID 435); conditions: SK-N-SH neuroblastoma cell viability qHTS; note: potency is the fitted concentration of half-maximal effect
Method in brief: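 SK-N-SH human neuroblastoma cells (1500/well) were exposed to compounds in complete medium for 40 h at 37 °C, and intracellular ATP was then measured by CellTiter-Glo luminescence. AC50 was taken from Hill fits, normalized to DMSO and 100 uM tamoxifen.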

[7] = Cell Viability - N2a (AID 540; active = well fitted curve in the direction sought with a large enough effect; an effect the other way counts as inactive or inconclusive; note: nearly all actives have a fitted effect of over 45% in size; note: potency is the fitted concentration of half-maximal effect;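 for activity change, negative = cytotoxicity: plate controls were DMSO alone for no effect and tamoxifen control for full effect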); conditions: N2a mouse neuroblastoma cell viability; activity change, negative = cytotoxicity: at 92.2 µM (top of the series)
Method in brief: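 CellTiter-Glo ATP luminescence, read 20 min after reagent at room temperature, reported viability following 40 h compound treatment at 37 °C. N2a mouse neuroblastoma cells seeded 1500/well; Hill equation gave AC50.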

[8] = Cell Viability - Mesenchymal (AID 546; active = well fitted curve in the direction sought with a large enough effect; an effect the other way counts as inactive or inconclusive;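 note: cells exposed to compound for 40 hours before reading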; note: potency is the fitted concentration of half-maximal effect;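 for activity change, negative = cytotoxicity: 0% = DMSO only and -100% = 100 µM tamoxifen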); conditions: mesenchymal cells viability, qHTS; activity change, negative = cytotoxicity: at 91.7 µM (top of the series)
Method in brief: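 Human renal mesenchymal cells (glomerulus-derived), 1000 cells/well, 5 hr 37 °C pre-incubation; compound 40 hr, 37 °C; CellTiter-Glo, 20 min RT; luminescence; AC50 via Hill equation.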

[9] = biological target: Cytochrome P450 1A2 (Homo sapiens) (UniProt P05177); experiment: p450-cyp1a2 (AID 410); note: potency is the fitted concentration of half-maximal effect;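 for activity change, negative = inhibition: -100% = full effect of reference inhibitor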
Sequence of Cytochrome P450 1A2 (Homo sapiens) (P05177 whole entry, looked up): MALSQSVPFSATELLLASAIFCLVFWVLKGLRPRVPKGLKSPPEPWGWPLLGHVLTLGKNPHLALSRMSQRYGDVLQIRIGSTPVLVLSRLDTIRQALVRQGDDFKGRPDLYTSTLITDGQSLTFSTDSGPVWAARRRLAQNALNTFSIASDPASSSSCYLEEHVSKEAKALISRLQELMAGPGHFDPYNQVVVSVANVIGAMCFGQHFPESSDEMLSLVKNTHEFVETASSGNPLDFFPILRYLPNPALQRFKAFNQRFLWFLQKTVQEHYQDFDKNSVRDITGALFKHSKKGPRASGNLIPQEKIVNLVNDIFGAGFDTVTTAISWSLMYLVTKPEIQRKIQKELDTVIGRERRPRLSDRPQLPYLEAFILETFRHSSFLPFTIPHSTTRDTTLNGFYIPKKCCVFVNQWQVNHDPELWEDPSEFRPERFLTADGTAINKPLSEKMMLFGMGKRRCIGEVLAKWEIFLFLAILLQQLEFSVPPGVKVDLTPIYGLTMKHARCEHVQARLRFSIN
Method in brief: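 Luminescent demethylation readout: Luciferin-ME (100uM, equal to Km) turned over by 20nM CYP1A2 for 60 min at room temperature after NADPH regeneration addition, following 10 min compound preincubation. Normalization used 57 uM furafylline as full inhibition.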

[10] = biological target: Glucocorticoid receptor (Homo sapiens) (UniProt P04150); experiment: GR-EFC Redistribution (AID 451); conditions: CHO-K1 GR-EFC translocation, beta-gal luminescence, 2 h; note: potency is the fitted concentration of half-maximal effect
Method in brief: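 CHO-K1 cells expressing nuclear EA and GR-ED fragments of b-gal; compounds titrated up to 46 uM final, 2 h at 37 C. GR nuclear translocation read as complemented b-gal luminescence after 1 h RT detection.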

[11] = biological target: Mitogen-activated protein kinase 10 (Mus musculus) (UniProt Q61831); experiment: JNK3 AlphaScreen Assay (AID 530; active = well fitted curve in either direction with a large enough effect, not every such curve was filed as active;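 note: kinase came from lysate of stimulated human HepG2 cells; signal reports phosphorylation of biotinylated GST-cJun 1-79 at Ser73 with 10 µM ATP; % is set by controls: 0 for no effect and ±100 for the full control effect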)
Method in brief: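 Activity was read by AlphaScreen after JNK3-containing HepG2 lysate (cytokine pre-activated) phosphorylated biotinylated GST-cJun with 10 uM ATP at room temperature. Phospho-Ser73 cJun antibody with Protein-A acceptor beads provided detection.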

[12] = NFAT Signaling Pathway (AID 444; active = well fitted curve in either direction with a large enough effect, not every such curve was filed as active;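 note: carbachol stimulus at about its EC50 of 1 µM final; % is set by controls: 0 for no effect and ±100 for the full control effect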); conditions: Jurkat NFAT-bla M1, carbachol, beta-lactamase ratio, 5 h
Method in brief: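 Jurkat cells with NFAT-driven β-lactamase reporter and co-expressed M1 receptor, stimulated with carbachol (final 1 uM, ~EC50), compound titration, 5 h at 37 °C. CCF4 loaded 1 h at RT; 460/530 nm ratio gave %activity and AC50.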

[13] = Cell Viability - BJ (AID 421); conditions: BJ fibroblast viability, qHTS;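 note: potency is the fitted concentration of half-maximal effect; cells exposed to compound for 40 hours at 37 °C before readout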
Method in brief: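 Normal human BJ foreskin fibroblasts, 1500/well in complete medium, treated 40 hr at 37 °C. Cellular ATP by CellTiter-Glo luminescence; normalized to DMSO and 100 uM tamoxifen, AC50 from Hill fit.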

[14] = Cell Viability - Hek293 (AID 427;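 active = compounds whose dose-response curve shows a full or clear partial loss of cell viability, called from curve shape rather than a numeric limit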;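 note: potency is the fitted concentration of half-maximal effect; cells exposed to compound for 40 hours at 37 °C before reading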); conditions: qHTS
Method in brief: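 HEK293 cells in complete medium were exposed to compound for 40 hr at 37 °C, then cellular ATP was read by CellTiter-Glo luminescence. Data were normalized to DMSO (basal) and 100 uM tamoxifen (100% inhibition), and AC50 came from Hill fits.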

[15] = Cell Viability - HepG2 (AID 433); conditions: qHTS;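 note: potency is the fitted concentration of half-maximal effect; potency for ATP loss meaning cytotoxicity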
Method in brief: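 HepG2 hepatocellular carcinoma cells (1500/well) were treated with compounds for 40 h at 37 °C in complete medium; intracellular ATP was read by CellTiter-Glo luminescence. Data were normalized to DMSO and 100 uM tamoxifen, and AC50 came from Hill fits.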

[16] = Cell Viability - NIH 3T3 (AID 541; active = well fitted curve in the direction sought with a large enough effect; an effect the other way counts as inactive or inconclusive; note: nearly all actives have a fitted effect of over 25% in size; note: potency is the fitted concentration of half-maximal effect;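 for activity change, negative = cytotoxicity: plate controls were DMSO alone for no effect and tamoxifen positive control for full effect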); conditions: NIH 3T3 cell viability, qHTS; activity change, negative = cytotoxicity: at 92.2 µM (top of the series)
Method in brief: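 Intracellular ATP (CellTiter-Glo luminescence, 20 min at room temperature) measured after 40 hr compound exposure at 37 °C of 1000 NIH 3T3 mouse fibroblasts/well in complete medium; AC50 derived by Hill-equation modelling of qHTS concentration-response curves.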

[17] = Cell Viability - HUV-EC-C (AID 542; active = well fitted curve in the direction sought with a large enough effect; an effect the other way counts as inactive or inconclusive; note: nearly all actives have a fitted effect of over 35% in size; note: potency is the fitted concentration of half-maximal effect)
Method in brief: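 CellTiter-Glo luminescence measured ATP loss in HUV-EC-C cells (1000/well) after 40 hr compound exposure at 37 °C, in complete culture medium. Concentration-response data were Hill-fitted to give AC50.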

[18] = Cell Viability - H-4-II-E (AID 543; active = well fitted curve in the direction sought with a large enough effect; an effect the other way counts as inactive or inconclusive; note: nearly all actives have a fitted effect of over 35% in size; note: potency is the fitted concentration of half-maximal effect)
Method in brief: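 CellTiter-Glo luminescence (intracellular ATP) measured after 40 h compound exposure at 37 °C in H-4-II-E rat hepatoma cells seeded at 1500/well. Values are AC50s fitted with the standard Hill equation.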

[19] = Cell Viability - SH-SY5Y (AID 544; active = well fitted curve in the direction sought with a large enough effect; an effect the other way counts as inactive or inconclusive; note: nearly all actives have a fitted effect of over 55% in size; note: potency is the fitted concentration of half-maximal effect)
Method in brief: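 Cytotoxicity measured via ATP-dependent luciferase luminescence (CellTiter-Glo) following 40 h, 37 °C exposure of 1500 SH-SY5Y cells per well. Concentration-response data were fitted with the standard Hill equation to give AC50.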

[20] = Cell Viability - Renal Proximal Tubule (AID 545; active = well fitted curve in the direction sought with a large enough effect; an effect the other way counts as inactive or inconclusive; note: nearly all actives have a fitted effect of over 40% in size; note: potency is the fitted concentration of half-maximal effect;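 for activity change, negative = cytotoxicity: 0% = DMSO only and -100% = 100 µM tamoxifen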)
Method in brief: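 Primary rat renal proximal tubule cells (1000/well) were treated with compounds for 40 hr at 37 °C in complete medium. Intracellular ATP was measured by CellTiter-Glo luminescence, and AC50 values came from Hill-equation fits of concentration-response data.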

For `COP(=O)(OC)C(O)C(Cl)(Cl)Cl` (centres undefined), the outcome [1] was “inactive”, the outcome [2] was “inactive” and the Potency [3] was > 20.6 µM (inactive).
With `CC[n+]1c(-c2ccccc2)c2cc(N)ccc2c2ccc(N)cc21` the Potency [4] was 26.8 µM (active), the Potency [5] was > 92 µM (inactive) and the Potency [6] was > 92 µM (inactive). For the same compound, the activity change, negative = cytotoxicity [7] was -81.5% (active) and the Potency [8] was 31.6 µM (active).
With `CC(C)[N+](C)(CCC(C(N)=O)(c1ccccc1)c1ccccc1)C(C)C` the outcome [1] was “inactive”, the Potency [9] was “inactive” and the outcome [2] was “inactive”. For the same compound, the Potency [3] was > 20.6 µM (inactive), the Potency [10] was > 20.6 µM (inactive) and the outcome [11] was “inactive”.
With `c1ccc2nc(N3CCNCC3)ccc2c1` the outcome [1] was “inactive”, the Potency [9] was 1.58 µM (active) and 1.26 µM (active) and 251 nM (active) and the activity change, negative = inhibition ([12]; at 17.2 µM (top of the series)) was -7.47% (inactive). For the same compound, the activity change, negative = inhibition ([12]; at 38 µM (top of the series)) was -5.87% (inactive), the outcome [2] was “inactive” and the Potency [3] was > 46 µM (inactive) and > 20.6 µM (inactive). For the same compound, the Potency [10] was > 46 µM (inactive) and > 20.6 µM (inactive) and the outcome [11] was “inactive”.
With `CN1[C@@H]2CC[C@H]1CC(OC(=O)c1cc(Cl)cc(Cl)c1)C2` (some centres undefined) the outcome [1] was “inactive”, the Potency [9] was “inactive” and the outcome [2] was “inactive”. The Potency [3] was > 46 µM (inactive), the Potency [10] was > 46 µM (inactive) and the outcome [11] was “inactive”.
With `Clc1ccc(CSC(Cn2ccnc2)c2ccc(Cl)cc2Cl)cc1` (centres undefined) the outcome [1] was “inactive”.
For `C[C@@H]1C[C@@H]([C@H](O)CC2CC(=O)NC(=O)C2)C(=O)[C@@H](C)C1`, the Potency [13] was > 92 µM (inactive), the Potency [4] was 301 nM (active) and 142 nM (active) and the Potency [14] was 129 nM (active) and 167 nM (active). The Potency [15] was > 92 µM (inactive), the Potency [5] was > 92 µM (inactive) and the Potency [6] was > 92 µM (inactive). For the same compound, the outcome [11] was “inactive”, the Potency [7] was 0.126 µM (active) and the Potency [16] was 100 nM (active) and 126 nM (active). The Potency [17] was 0.1 µM (active), the Potency [18] was 126 nM (active) and 100 nM (active) and the Potency [19] was 63.1 nM (active) and inactive. The Potency [8] was 79.4 nM (active) and 50.1 nM (active).
With `COc1ccc(C(=O)N2CCCC2=O)cc1` the outcome [1] was “inactive”, the activity change, negative = inhibition ([12]; at 17.2 µM (top of the series)) was -27.3% (inactive) and the activity change, negative = inhibition ([12]; at 38 µM (top of the series)) was 11.8% (inactive). For the same compound, the outcome [2] was “inactive”, the Potency [3] was > 46 µM (inactive) and > 20.6 µM (inactive) and the Potency [10] was > 46 µM (inactive). For the same compound, the outcome [11] was “inactive”.
In the case of `Oc1c(Br)cc(Br)cc1Br`, the Potency [13] is reported as > 92 µM (inactive), the Potency [14] is reported as > 92 µM (inactive) and the Potency [15] is reported as > 92 µM (inactive). For the same compound, the Potency [5] was > 92 µM (inactive), the Potency [6] was > 92 µM (inactive) and the outcome [11] was “inactive”. The Potency [7] was “inactive”, the Potency [16] was “inactive” and the Potency [17] was “inactive”. For the same compound, the Potency [18] was “inactive”, the Potency [19] was “inactive” and the Potency [20] was “inactive”. For the same compound, the Potency [8] was “inactive”.
In the case of `CCCCCCCCCCCC[N+](C)(C)CCOc1ccccc1`, the Potency [13] is reported as 13.7 µM (active), the Potency [4] is reported as 25.2 µM (active) and the Potency [14] is reported as 29.6 µM (active). For the same compound, the Potency [15] was 58.8 µM (active), the Potency [5] was 14.5 µM (active) and the Potency [6] was 24.5 µM (active). For the same compound, the outcome [11] was “inactive”, the Potency [7] was 7.94 µM (active) and the activity change, negative = cytotoxicity [16] was -137% (active). The Potency [17] was 31.6 µM (active), the Potency [18] was 39.8 µM (active) and the Potency [19] was “inactive”. The Potency [20] was 12.6 µM (active) and the Potency [8] was 25.1 µM (active).
In the case of `Oc1ccc2[nH]cc(CCCCN3CC=C(c4ccccc4)CC3)c2c1`, the Potency [9] is reported as 31.6 µM (active), the Potency [3] is reported as > 46 µM (inactive) and the Potency [10] is reported as > 46 µM (inactive).
For `CCCCCCCCC(=O)NCc1ccc(O)c(OC)c1`, the outcome [1] was “inactive”, the Potency [9] was 12.6 µM (active) and the activity change, negative = inhibition ([12]; at 38 µM (top of the series)) was 6.44% (inactive). For the same compound, the outcome [2] was “inactive”, the Potency [3] was > 46 µM (inactive) and the Potency [10] was > 46 µM (inactive).
For `COP(=O)(OC)OC=C(Cl)Cl`, the Potency [13] was > 92 µM (inactive), the Potency [4] was > 92 µM (inactive) and the Potency [14] was > 92 µM (inactive). The Potency [15] was > 92 µM (inactive), the Potency [5] was 30.9 µM (active) and > 92 µM (inactive) and the Potency [6] was > 92 µM (inactive). The outcome [11] was “inactive”, the Potency [7] was “inactive” and the Potency [16] was 12.6 µM (active). For the same compound, the Potency [17] was “inactive”, the Potency [18] was “inactive” and the Potency [19] was 15.8 µM (active). For the same compound, the Potency [20] was “inactive” and the Potency [8] was “inactive”.

Source: PubChem BioAssay (NCATS)
